# From PubChem BioAssay AID652115 (Broad Institute, 2013)
# Where “and” joins values, the source holds several entries; their conditions need not be identical. Identical values can stand only once. Among all 330,000 compounds or so, about 3,800 (1.2%) were called active. Rule as the data show it: active = inhibition above about 15%; inconclusive = no clear call, values can overlap the other calls; inactive = below that. What follows is part of a selection rich in actives, with near analogues and random picks from the rest.
# Target: NAD-dependent protein deacylase sirtuin-5, mitochondrial (Homo sapiens) (UniProt Q9NXA8)
# Sequence (Q9NXA8 whole entry, looked up): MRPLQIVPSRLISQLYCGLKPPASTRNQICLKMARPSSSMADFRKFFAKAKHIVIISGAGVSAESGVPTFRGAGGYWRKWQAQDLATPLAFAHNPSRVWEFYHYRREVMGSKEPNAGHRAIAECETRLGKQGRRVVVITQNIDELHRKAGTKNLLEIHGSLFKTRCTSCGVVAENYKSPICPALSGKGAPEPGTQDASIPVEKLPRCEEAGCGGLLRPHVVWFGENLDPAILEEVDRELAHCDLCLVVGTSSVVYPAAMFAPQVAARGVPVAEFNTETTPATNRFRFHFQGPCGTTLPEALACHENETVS
# Assay: blockers of sirtuin-5 deacylase activity – biochemical, fluorescence imaging, single point, set 5, primary screen (AID 652115)
# Details: Purified SirT5, succinyl-peptide AMC, trypsin-coupled fluorescence; at 15 µM; active compounds read high
row,SMILES,inhibition
1,CC(C)CC#Cc1ccc2c(c1)O[C@H](CN(C)S(=O)(=O)c1cccc(F)c1)[C@@H](C)CN([C@@H](C)CO)S2(=O)=O,19.1% (active)
2,COCC(C)n1c(SCc2ccc(C(=O)OC)o2)nc2ccccc2c1=O (stereo unspecified),1.17% (inactive)
3,CCOC(=O)CN1C(=O)C(O)(CC(=O)c2ccccn2)c2ccccc21 (stereo unspecified),-3.62% (inactive)
4,Nc1ccccc1-c1cn(CC(=O)Nc2ccon2)nn1,-0.431% (inactive)
5,O=C(C=CC(=O)Nc1ccc(F)cc1F)Nc1ccc(F)cc1F,2.61% (inactive)
6,CCC(=O)N1CC(=O)N2[C@H](CO)[C@@H](c3ccc(-c4ccc(C(=O)N(C)C)cc4)cc3)[C@H]2C1,-3.02% (inactive)
7,C[C@@H]1CCCCO[C@@H](CN(C)C(=O)Nc2ccc(C(F)(F)F)cc2)[C@H](C)CN([C@@H](C)CO)C(=O)c2cc(N(C)C)ccc2O1,2.03% (inactive)
8,C=CCN1C(=O)C(O)(CC(=O)c2ccccn2)c2ccccc21 (stereo unspecified),26.6% (active)
9,COc1ccc(S(=O)(=O)NCCc2c[nH]c3ccccc23)cc1OC,21.4% (active)
10,COC(=O)COc1cccc2c(=O)n(CC(=O)NCc3ccccc3)ccc12,-3.93% (inactive)
11,C[C@@H]1CN([C@@H](C)CO)S(=O)(=O)c2ccc(/C=C/c3ccccc3)cc2O[C@H]1CN(C)Cc1cccnc1,5.97% (inactive)
12,CCNC(=O)C[C@@H]1CC[C@@H]2[C@H](COc3ccc(NC(=O)Nc4cccc(C)c4)cc3C(=O)N2C)O1,-1.08% (inactive)
13,CO[C@@H]1CN(C)C(=O)c2cc(NS(=O)(=O)c3cccc(F)c3)ccc2OC[C@@H](C)NC[C@@H]1C,-3.7% (inactive)
14,CN(C)CC(=O)Nc1ccc2c(c1)[C@H]1C[C@H](CC(=O)NCc3ccccn3)O[C@@H](CO)[C@H]1O2,-6.14% (inactive)
15,CO[C@H]1CN(C)C(=O)c2ccc(NS(=O)(=O)c3cn(C)cn3)cc2OC[C@@H](C)N(CC2CC2)C[C@H]1C,10.4% (inactive)
16,CCNC(=O)C[C@@H]1CC[C@@H]2[C@H](COc3ccc(NS(=O)(=O)c4ccccc4C)cc3C(=O)N2C)O1,-4.85% (inactive)
17,CCN(c1ccccc1)S(=O)(=O)c1ccc2[nH]c(=O)[nH]c2c1,23.9% (active)
18,C[C@H](CO)N1C[C@H](C)[C@@H](CN(C)CC2CCOCC2)Oc2ncc(C#Cc3ccc(F)cc3)cc2C1=O,-1.14% (inactive)
19,CCN(CC(=O)NC1CCS(=O)(=O)C1)S(=O)(=O)c1ccccc1 (stereo unspecified),20.8% (active)
20,CNC(=O)C[C@@H]1CC[C@@H]2[C@H](COc3ccc(NC(=O)Nc4ccccc4)cc3C(=O)N2C)O1,5.7% (inactive)
21,Cc1ccccc1C(=O)OC1OC(=O)C(Cl)=C1Nc1ccccc1 (stereo unspecified),-2.37% (inactive)
22,COc1ccccc1CN1CCNC(=O)C1CC(=O)N(C)CC1CCOCC1 (stereo unspecified),-0.968% (inactive)
23,Cc1ccc(S(=O)(=O)N2C[C@@H]3CCCC[C@@H]3[C@@H](C)[C@H]2c2cn(Cc3ccccc3)c3ccc(F)cc23)cc1,26.5% (active)
24,Cc1noc(C)c1NC(=O)Nc1ccc2c(c1)C(=O)N([C@@H](C)CO)C[C@@H](C)[C@H](CN(C)C)O2,-1.93% (inactive)

row,SMILES,inhibition
1,COc1cccc(S(=O)(=O)Nc2ccc3c(c2)C(=O)N(C)C[C@@H](OC)[C@@H](C)CN[C@@H](C)CO3)c1,5.28% (inactive)
2,COc1cccc(C#Cc2ccc3c(c2)[C@H]2[C@H](CCN2C(=O)CC2CC2)[C@H](CO)N3)c1,0.183% (inactive)
3,O=C(Nc1ccncc1)c1ccc([N+](=O)[O-])cc1Cl,-1.67% (inactive)
4,CC(C)NC(=O)Nc1ccc2c(c1)C(=O)N([C@@H](C)CO)C[C@H](C)[C@H](CN(C)S(=O)(=O)c1ccc(Cl)cc1)OCCCC[C@H](C)O2,4.57% (inactive)
5,COc1ccc2c3c([nH]c2c1)[C@H](CO)N(Cc1ccccc1)CC31CCN(C(=O)c2ccccn2)CC1,-0.283% (inactive)
6,Cc1ccc(S(=O)(=O)N(C)C[C@@H]2Oc3cc(C4=CCCC4)ccc3S(=O)(=O)N([C@@H](C)CO)C[C@@H]2C)cc1,8.8% (inactive)
7,C[C@H]1CN([C@@H](C)CO)C(=O)c2cc(NC(=O)Cc3cn(C)c4ccccc34)ccc2O[C@@H]1CN(C)Cc1ccc(Cl)c(Cl)c1,22.6% (active)
8,C[C@@H]1CN([C@@H](C)CO)C(=O)c2cc(NC(=O)Cc3ccccc3)ccc2O[C@H]1CN(C)Cc1ccc(Cl)c(Cl)c1,14.1% (inactive)
9,CN1C(=O)c2cc(NC(=O)C3CCOCC3)ccc2OC[C@H]2O[C@@H](CC(=O)NCC3CCCCC3)CC[C@@H]21,12.7% (inactive)
10,C[C@@H]1CN([C@H](C)CO)C(=O)c2cc(NC(=O)Nc3ccc4c(c3)OCO4)ccc2O[C@@H](C)CCCCO[C@@H]1CN(C)Cc1ccc2c(c1)OCO2,15.3% (active)
11,O=C(C[C@@H]1CC[C@H](NC(=O)Nc2ccc3c(c2)OCO3)[C@H](CO)O1)NCc1ccccc1,-2.1% (inactive)
12,C[C@H](CO)N1C[C@H](C)[C@@H](CN(C)C)Oc2ncc(-c3cccc(F)c3)cc2C1=O,-1.97% (inactive)
13,COCC(=O)N(C)C[C@H]1Oc2cc(C#CC(C)C)ccc2S(=O)(=O)N([C@H](C)CO)C[C@@H]1C,3.27% (inactive)
14,COc1ccc2c3c([nH]c2c1)[C@H](CO)N(C(=O)NC1CCCC1)CC31CN(C(=O)Nc2cccc(F)c2)C1,5.32% (inactive)
15,C[C@H](CO)N1C[C@H](C)[C@H](CN(C)Cc2ccc3c(c2)OCO3)OCCCC[C@H](C)Oc2ccc(NC(=O)c3ccccc3)cc2C1=O,3.6% (inactive)
16,O=C(C[C@H]1CC[C@@H]2[C@H](COC[C@H](O)CN2S(=O)(=O)c2ccccc2)O1)N1CCOCC1,-0.872% (inactive)
17,O=C(C1CCCC1)N1CC(=O)N2[C@H](C1)[C@@H](c1ccc(-c3cccnc3)cc1)[C@@H]2CO,1.11% (inactive)
18,Cc1cccc(-n2c(C)cc(/C=N\NC(=O)c3cccs3)c2C)c1,-1.07% (inactive)
19,CO[C@H]1CN(C)C(=O)c2cc(NS(C)(=O)=O)ccc2OC[C@@H](C)N(Cc2ccccc2)C[C@@H]1C,-4.85% (inactive)
20,COc1ccc(S(=O)(=O)N2CCCCC2)cc1NC(=O)C1CC(=O)N(c2ccc3c(c2)OCCO3)C1 (stereo unspecified),-0.216% (inactive)
21,CN(C)CC(=O)Nc1ccc2c(c1)[C@H]1C[C@H](CC(=O)NCc3ccccc3)O[C@@H](CO)[C@H]1O2,-5.86% (inactive)
22,C[C@@H]1CN([C@H](C)CO)C(=O)c2cccc(NC(=O)CCCCCC(=O)Nc3ccccc3N)c2O[C@H]1CN(C)Cc1ccc(Oc2ccccc2)cc1,28.2% (active)
23,O=C(C1CCCCC1)N1CC2(C1)[C@H](c1ccccc1)[C@H](CO)N2CC1CCCC1,5.17% (inactive)
24,COCC(=O)N1[C@H](CO)[C@@H](c2ccccc2)[C@H]1CN(C)C(=O)c1ccncc1,3.21% (inactive)

row,SMILES,inhibition
1,COC(=O)C(CC#Cc1ccc2c(c1)[C@]1(C(=O)N2)[C@H](c2ccc(O)cc2)N2[C@H](c3ccccc3)[C@H](c3ccccc3)OC(=O)[C@H]2[C@@H]1C(=O)NC[C@H](O)c1ccccc1)C(=O)OC,5.09% (inactive)
2,CCNC(=O)[C@@H]1[C@@H](CO)[C@@H]2Cn3c(ccc(C4=CCCC4)c3=O)[C@H]1N2Cc1ccccc1,-12.8% (inactive)
3,CCNC(=O)Nc1ccc2c(c1)C(=O)N(C)[C@H]1CC[C@H](CC(=O)NCC3CCCCC3)O[C@@H]1CO2,3.92% (inactive)
4,COc1ccc(NC(=O)c2ccccc2CC[N+](=O)[O-])cc1,-2.27% (inactive)
5,CCCN1[C@H](C(=O)NC2Cc3ccccc3C2)[C@@H](CO)[C@@H]2Cn3c(cccc3=O)[C@@H]21,2.03% (inactive)
6,O=C1c2ccccc2NC(c2ccc(-c3cccc(Cl)c3)o2)N1O (stereo unspecified),1.64% (inactive)
7,COc1ccc(S(=O)(=O)Nc2ccc3c(c2)C(=O)N([C@H](C)CO)C[C@@H](C)[C@H](CN(C)S(=O)(=O)c2ccc(Cl)cc2)OCCCC[C@@H](C)O3)cc1,13.8% (inactive)
8,CCCNC(=O)Nc1ccc2c(c1)OC[C@H](C)N(C(=O)C1CCC1)C[C@H](C)[C@@H](OC)CN(C)C2=O,-2.08% (inactive)
9,Cc1ccc(NS(=O)(=O)c2ccc(N/N=C/c3ccccc3OCC(=O)O)c([N+](=O)[O-])c2)c(C)c1,-2.15% (inactive)
10,O=C(CN1CCOCC1)N1CCCCN2[C@H](C1)[C@H](c1ccc(-c3ccccc3F)cc1)[C@@H]2CO,22.6% (active)
11,CC(C)NC(=O)N(C)C[C@H]1Oc2cc(C#Cc3ccccn3)ccc2S(=O)(=O)N([C@H](C)CO)C[C@@H]1C,-0.996% (inactive)
12,CC(C)CC#Cc1cnc2c(c1)C(=O)N([C@H](C)CO)C[C@H](C)[C@H](CN(C)CC1CCOCC1)O2,23% (active)
13,C=CCN1C(=O)C2(OCCCO2)c2cccc(Cl)c21,-2.09% (inactive)
14,CCCNC(=O)Nc1ccc2c(c1)C(=O)N(C)[C@H]1CC[C@H](CC(=O)NCC3CCCCC3)O[C@@H]1CO2,31.7% (active)
15,O=C(CN1CCOCC1)N1CCCCN2[C@@H](CO)[C@H](c3ccc(-c4ccccc4)cc3)[C@@H]2C1,-2% (inactive)
16,CCOC(=O)c1cnc2nc(SCc3ccccc3Cl)[nH]n2c1=O,-0.638% (inactive)
17,CCOC(=O)c1c(NC(=O)C2(C)Cc3ccccc3C(=O)O2)sc2c1CCCC2 (stereo unspecified),-3.61% (inactive)
18,CNC(=O)C[C@H]1CC[C@H]2[C@H](COc3ccc(NC(=O)c4cccc(F)c4)cc3C(=O)N2C)O1,-1.94% (inactive) and 2.58% (inactive)
19,COc1cccc(-c2cnc3c(c2)C(=O)N([C@@H](C)CO)C[C@H](C)[C@H](CN(C)C(C)=O)O3)c1,2.24% (inactive)
20,CN1c2ccc(Br)cc2[C@H]2[C@H](CCN2S(=O)(=O)c2ccc(F)cc2)[C@@H]1CO,0.059% (inactive)
21,Cc1cccc(CN(C)C[C@H]2OCc3cn(nn3)CCCC(=O)N([C@@H](C)CO)C[C@H]2C)c1,-2.48% (inactive)
22,CC(C)OCCCNC(=S)N1CCC(C(=O)c2ccc3c(c2)OCCO3)CC1,26.6% (active)
23,C[C@@H](NC(=O)C[C@H]1C=C[C@H](NC(=O)C2CCOCC2)[C@H](CO)O1)c1ccccc1,2.71% (inactive)
